The test system of this assay is CRL-7250. The assay can be described thus: qHTS assay to identify novel small-molecules to repurpose for Merkel cell carcinoma treatment (AID 1296009). Further: nearly all actives have a fitted effect of over 60% in size. Conditions: MCC and control cell lines, CellTiter-Glo viability, 72 h; at 44.8 µM (top of the series) unless noted. In short, it runs like this:
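Cell viability measured by CellTiter-Glo following 72 hr compound treatment at 37 degree celsius, with NPC and MIPE libraries tested in 8- and 11-point concentration series.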
In general terms: In qHTS, concentration-response curves come from the screen itself.

Inconclusive results are not listed. Calls of active or inactive are those of the source. The call rests on the fitted dose curve; in most records, active means well fitted inhibition curve with a large enough effect; inconclusive means small, poorly fitted or top-dose-only effect; inactive means flat fitted curve, though single readings scatter. Residues, ends and D or L forms follow the SMILES beside them.

`Cc1onc(-c2c(Cl)cccc2Cl)c1C(=O)Cl`: the compound was classed as inactive.

Consider `Cn1nnc2c(C(N)=O)ncn2c1=O`, for which the compound was classed as inactive.

With `CC(C)OC(=O)OCOP(=O)(CO[C@H](C)Cn1cnc2c(N)ncnc21)OCOC(=O)OC(C)C`, the outcome was inactive.

On to `COc1ccc2cc1Oc1cc3c(cc1OC)CC[N+](C)(C)[C@H]3Cc1ccc(cc1)Oc1c(OC)c(OC)cc3c1[C@@H](C2)[N+](C)(C)CC3`, for which the outcome was inactive.

`Cc1cc2nc3c(=O)[nH]c(=O)nc-3n(C[C@H](O)[C@H](O)[C@H](O)CO)c2cc1C`: the outcome was “inactive [at 17.4 µM]”.

Turning to `CC(=O)Nc1ccc(/C=N/NC(N)=S)cc1`, the compound was classed as inactive.

Regarding `CCN1CCC[C@H]1CNC(=O)c1c(O)c(Cl)cc(Cl)c1OC`, the compound was called inactive.

With `NC(=O)NC1N=C([O][Al])NC1=O` (stereo not drawn), the call was inactive.

As for `CN(C)C(=O)Oc1ccc[n+](C)c1`, the call was inactive.

Consider `O=C(O)c1cc(=O)[nH]c(=O)[nH]1`, for which the call was inactive.

Consider `N#CCC(=O)NN`, for which the compound was called inactive.

In the case of `CCC[C@@H]1C[C@@H](C(=O)N[C@@H]([C@H]2O[C@H](SC)[C@H](O)[C@@H](O)[C@H]2O)[C@@H](C)O)N(C)C1`, the outcome was inactive.

Regarding `Cc1c(C(=O)NCCO)[n+](=O)c2ccccc2n1[O-]`, the call was inactive.

On to `CC(=O)[C@H]1CC[C@H]2[C@@H]3C[C@H](C)C4=CC(=O)CC[C@]4(C)[C@H]3[C@@H](O)C[C@]12C`, for which the compound was classed as inactive.

For the compound `Cc1ccc(C(C)C)c(O)c1`, the compound was classed as inactive.

On to `COC(=O)[C@H](Cc1ccccc1)NC(=O)[C@@H](N)CC(=O)O` (H-Asp-Phe-OMe), for which the compound was classed as inactive.

For `Nc1nc2ccc(OC(F)(F)F)cc2s1`, the compound was classed as inactive.

Regarding `CCOC(=O)C1=C(C)NC(C)=C(C(=O)OC)C1c1cccc([N+](=O)[O-])c1` (stereo not drawn), the compound was called inactive.

Values taken from PubChem BioAssay (NCATS).
